The panel holds about 83,000 compounds, 20% with a hit somewhere; the sample as a whole holds those more often.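 Activity criterion: percent growth below 10, measured after cells in 96-well plates were exposed to a single compound concentration for 48 hours.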 A number with no mark means an inactive call. Calls of active or inactive are those of the source.
The compounds below were run on HL-60(TB) leukemia (assay: NCI-60 one-dose screen, 48 h (100 = growth as untreated, 0 = no growth, -100 = all killed)). Conditions: 10 µM unless noted.

Structure (SMILES) | growth
COc1ccc(-c2nc3ccc(-c4nnc(SCC(=O)Nc5ccc(/C(C)=N\O)cc5)o4)cc3[nH]2)cc1 | 77.6%
CN1CCc2c(sc3ncnc(N/N=C/c4ccc(Cl)cc4Cl)c23)C1 | -49.9% (active)
COc1nccnc1NS(=O)(=O)c1ccc(NC2=C(Cl)C(=O)c3nc(C)ccc3C2=O)cc1 | 100%
O=c1cc(-c2ccccc2)oc2cc(OCCCCNCc3ccccc3)cc(O)c12 | -65.6% (active)
Nc1cc2ccccc2c(=O)n1NC(=O)c1ccc(I)cc1 | 77%
O=C1NC2C=CC=CC2/C1=C1/SC(=S)N(C2CC(=O)N(c3ccc(Br)cc3)C2=O)C1=O (configuration not stated) | 58.9%
Cn1cc(-c2cc(N)n3nc(-c4c[nH]c5ccccc45)cc3n2)c2cc(Cl)ccc21 | -16.2% (active)

From PubChem BioAssay (NCI)
